# Test results taken from PubChem BioAssay (Tox21).
# Records with an inconclusive call do not appear. A call without a number means that no potency is given here. A number with no mark means an inactive call. Calls of active or inactive are those of the source. Unless noted, the call rests on the fitted dose curve.
# Experiment: qHTS assay to identify small molecule antagonists of the peroxisome proliferator-activated receptor gamma (PPARg) signaling pathway - cell viability counter screen (AID 743194; active means well fitted cell-killing curve with a large enough effect in the repeat runs; further: nearly all actives have a fitted effect of over 55% in size)
# Conditions: PPARg-bla HEK293H viability, CellTiter-Glo luminescence, 17 h, co-treated with 50 nM rosiglitazone; series mostly up to 62.6 µM
# Summary of the method: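 Viability was measured as CellTiter-Glo luminescence in GeneBLAzer PPARg UAS-bla HEK293H cells. These cells had been exposed 17 h at 37 C to compounds together with rosiglitazone at 50 nM final, with the beta-lactamase readout taken in the same wells.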
SMILES,outcome,"activity change, negative = cytotoxicity"
Cc1ccc(OC(=O)CC(C)C)cc1,inactive,
CCCCCCCCCCCCCCCCN(C)C,,2.19% [at 5.95 µM]
CC[C@@]1(c2ccccc2)NC(=O)N(C)C1=O,inactive,
O=C(O)P(=O)(O)O,inactive,
Cc1ccc(S(=O)(=O)NC(=O)NN2CC3CCCC3C2)cc1 (stereo not given),inactive,
CN(C)CCCN(C)C,,-7.23% [at 5.95 µM]
c1cc2ccc3ccc4ccc5cccc6c(c1)c2c3c4c56,,27.2% [at 2.7 µM]
CC1(C)C(=O)C(C)(C)C1=O,inactive,
C=C(C)C(=O)OCCCC,inactive,
C[C@@H]1CC[C@@]2(OC1)O[C@H]1C[C@H]3[C@@H]4CC[C@H]5C[C@@H](O)CC[C@]5(C)[C@H]4CC(=O)[C@]3(C)[C@H]1[C@@H]2C,,10.8% [at 5.95 µM]
CCOCCOCCOC(C)=O,inactive,
CC(O)CCCCn1c(=O)c2c(ncn2C)n(C)c1=O (stereo not given),inactive,
CCOC(=O)CC,inactive,
c1coc(Cn2cccc2)c1,inactive,
C=COCCCCO,inactive,
CC/C=C\CCCCCCCCCCOC(C)=O,inactive,
CCCCCCCCS(=O)(=O)O,inactive,
CN1C(CCl)Nc2cc(Cl)c(S(N)(=O)=O)cc2S1(=O)=O (stereo not given),inactive,
CC(=O)SCC(CC(=O)c1ccc(C)cc1)C(=O)O (stereo not given),inactive,
CN(C)c1ccncc1,inactive,
O=S(=O)(O)CC(O)CCl (stereo not given),inactive,
Cc1ccc(O)c([N+](=O)[O-])c1,inactive,
OCCC(F)(F)C(F)(F)C(F)(F)C(F)(F)C(F)(F)C(F)(F)F,inactive,
CN(C)c1cc(NC(=O)CNC(C)(C)C)c(O)c2c1C[C@H]1C[C@H]3[C@H](N(C)C)C(=O)C(C(N)=O)=C(O)[C@@]3(O)C(=O)C1=C2O,inactive,
Cc1ccccc1OCC(=O)O,inactive,
CCOc1ccccc1OCCN[C@H](C)Cc1ccc(OC)c(S(N)(=O)=O)c1,inactive,
CCC(C)SSC(C)CC (stereo not given),inactive,

# Experiment: qHTS assay for small molecule agonists of the antioxidant response element (ARE) signaling pathway (AID 743202; active means well fitted activation curve with a large enough effect in the signal ratio in the repeat runs, not every such curve was filed as active; the % refers to the signal ratio; further: potency means the concentration at half of the fitted maximal effect)
# Conditions: HepG2 ARE-bla reporter, beta-lactamase FRET, 16 h; series mostly up to 73.3 µM
# Summary of the method: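 An ARE-responsive beta-lactamase gene stably integrated in HepG2 cells serves as reporter. After 5 h plating and 16 h compound incubation at 37 C, fluorescence of the B/G FRET substrate was measured.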
SMILES,Potency,activation
Cc1ccc(OC(=O)CC(C)C)cc1,inactive,
CCO/C=C1\N=C(c2ccccc2)OC1=O,inactive,
CCCCCCCCCCCCCCCCN(C)C,,0.808% [at 8.36 µM]
CC[C@@]1(c2ccccc2)NC(=O)N(C)C1=O,inactive,
O=C(O)P(=O)(O)O,inactive,
CC1(C)S[C@@H]2[C@H](NC(=O)Cc3ccccc3)C(=O)N2[C@H]1C(=O)O (tested in a mixture with another compound),inactive,
CC(CC(=O)Cl)CC(C)(C)C (stereo not given),inactive,
Cc1ccc(S(=O)(=O)NC(=O)NN2CC3CCCC3C2)cc1 (stereo not given),inactive,
Cc1ccc2cccnc2c1,inactive,
CCCC(=O)CC,inactive,
CN(C)CCCN(C)C,,-1.85% [at 8.36 µM]
CC1(C)C(=O)C(C)(C)C1=O,inactive,
C=C(C)C(=O)OCCCC,inactive,
CCCCN1C(=O)c2ccccc2C1=O,inactive,
C[C@@H]1CC[C@@]2(OC1)O[C@H]1C[C@H]3[C@@H]4CC[C@H]5C[C@@H](O)CC[C@]5(C)[C@H]4CC(=O)[C@]3(C)[C@H]1[C@@H]2C,,5.01% [at 8.36 µM]
CCOCCOCCOC(C)=O,inactive,

SMILES,Potency,activation
CC(O)CCCCn1c(=O)c2c(ncn2C)n(C)c1=O (stereo not given),inactive,
CCOC(=O)CC,inactive,
CC/C=C\CCCCCCCCCCOC(C)=O,inactive,
CCCCCCCCS(=O)(=O)O,inactive,
CN1C(CCl)Nc2cc(Cl)c(S(N)(=O)=O)cc2S1(=O)=O (stereo not given),26.6 µM (active),
CC(=O)SCC(CC(=O)c1ccc(C)cc1)C(=O)O (stereo not given),inactive,
CN(C)c1ccncc1,inactive,
O=S(=O)(O)CC(O)CCl (stereo not given),inactive,
C=CCN1CCc2nc(N)sc2CC1,inactive,
Cc1ccc(O)c([N+](=O)[O-])c1,inactive,
OCCC(F)(F)C(F)(F)C(F)(F)C(F)(F)C(F)(F)C(F)(F)F,inactive,
CNCCc1ccccn1,inactive,
Cc1ccccc1OCC(=O)O,inactive,
CCOc1ccccc1OCCN[C@H](C)Cc1ccc(OC)c(S(N)(=O)=O)c1,inactive,
CC1(C)CC(N)CC(C)(C)N1,inactive,

# Experiment: qHTS assay for small molecule agonists of the antioxidant response element (ARE) signaling pathway - cell viability counter screen (AID 743203); further: nearly all actives have a fitted effect of over 55% in size
# Conditions: ARE-bla HepG2 viability, CellTiter-Glo luminescence, 16 h; series mostly up to 73.3 µM
# Summary of the method: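 Seeded at 2,000 cells/well, ARE-bla HepG2 cells were incubated 5 hrs before compound addition. After 16 hrs of treatment at 37C with 5% CO2, CellTiter-Glo reagent was added and luminescence read 30 min later.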
SMILES,outcome,"viability change, negative = cytotoxic"
Cc1ccc(OC(=O)CC(C)C)cc1,inactive,
CCO/C=C1\N=C(c2ccccc2)OC1=O,inactive,
CCCCCCCCCCCCCCCCN(C)C,,8.57% [at 8.36 µM]
CC[C@@]1(c2ccccc2)NC(=O)N(C)C1=O,inactive,
O=C(O)P(=O)(O)O,inactive,
CC1(C)S[C@@H]2[C@H](NC(=O)Cc3ccccc3)C(=O)N2[C@H]1C(=O)O (tested in a mixture with another compound),inactive,
CC(CC(=O)Cl)CC(C)(C)C (stereo not given),inactive,
Cc1ccc(S(=O)(=O)NC(=O)NN2CC3CCCC3C2)cc1 (stereo not given),inactive,
Cc1ccc2cccnc2c1,inactive,
CCCC(=O)CC,inactive,
CN(C)CCCN(C)C,,5.88% [at 8.36 µM]
O=Cc1ccc(C(=O)O)cc1,inactive,
c1cc2ccc3ccc4ccc5cccc6c(c1)c2c3c4c56,,6.8% [at 3.74 µM]
CC1(C)C(=O)C(C)(C)C1=O,inactive,
C=C(C)C(=O)OCCCC,inactive,
CCCCN1C(=O)c2ccccc2C1=O,inactive,
C[C@@H]1CC[C@@]2(OC1)O[C@H]1C[C@H]3[C@@H]4CC[C@H]5C[C@@H](O)CC[C@]5(C)[C@H]4CC(=O)[C@]3(C)[C@H]1[C@@H]2C,,3.19% [at 8.36 µM]
CCOCCOCCOC(C)=O,inactive,
CC(O)CCCCn1c(=O)c2c(ncn2C)n(C)c1=O (stereo not given),inactive,

SMILES,outcome,"viability change, negative = cytotoxic"
CCOC(=O)CC,inactive,
c1coc(Cn2cccc2)c1,inactive,
C=COCCCCO,inactive,
CC/C=C\CCCCCCCCCCOC(C)=O,inactive,
CCCCCCCCS(=O)(=O)O,inactive,
CN1C(CCl)Nc2cc(Cl)c(S(N)(=O)=O)cc2S1(=O)=O (stereo not given),inactive,
CC(=O)SCC(CC(=O)c1ccc(C)cc1)C(=O)O (stereo not given),inactive,
CN(C)c1ccncc1,inactive,
O=S(=O)(O)CC(O)CCl (stereo not given),inactive,
N[C@H]1C(O)O[C@H](CO)[C@@H](O)[C@@H]1O (stereo not given in full),inactive,
Cc1ccc(O)c([N+](=O)[O-])c1,inactive,
OCCC(F)(F)C(F)(F)C(F)(F)C(F)(F)C(F)(F)C(F)(F)F,inactive,
CN(C)c1cc(NC(=O)CNC(C)(C)C)c(O)c2c1C[C@H]1C[C@H]3[C@H](N(C)C)C(=O)C(C(N)=O)=C(O)[C@@]3(O)C(=O)C1=C2O,inactive,
CNCCc1ccccn1,inactive,
Cc1ccccc1OCC(=O)O,inactive,
CCOc1ccccc1OCCN[C@H](C)Cc1ccc(OC)c(S(N)(=O)=O)c1,inactive,
CCC(C)SSC(C)CC (stereo not given),inactive,
CC1(C)CC(N)CC(C)(C)N1,inactive,
